Source: PubChem BioAssay (EPA / NIEHS)
Values joined by “and” are separate entries in the source; they are usually repeats but may differ in a detail not shown here. Identical values can stand only once. Inconclusive results are not listed. Active and inactive are the calls of the source. Rule for the calls: active = hit-call score of the fitted dose curve at least 0.9, where 1 is the maximum; inconclusive = response in the unintended direction; inactive = score below 0.9.

Experiment: ACEA_ER_AUC_viability: ACEA Biosciences xCELLigence Real-Time Cell Analysis on Estrogen Receptor Agonism for Viability (AID 2283782);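 note: continuous compound exposure with impedance area under curve over 80 h; hit means loss of impedance signal meaning reduced cell growth or viability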
Outline: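 T47D cells preconditioned in phenol red-free RPMI with charcoal-stripped FBS, then dosed with 8-point 1:4 series from 100 uM (up to 0.5% DMSO). Impedance monitored up to ~80 h; area-under-curve loss versus DMSO taken as viability.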

SMILES	outcome	AC50
CCC(C)(C#N)N=NC(C)(C#N)CC (stereo not given)	inactive	–
C1CN2CCN1CC2	inactive	–
BrCCCCBr	inactive	–
O=C1C=CC(=O)c2ccccc21	–	22.5 µM (active)
Cc1ccccc1OP(=O)(Oc1ccccc1)Oc1ccccc1	–	62.9 µM (active)
Cc1cc(Cl)ccc1N	–	80.8 µM (active) and 14.3 µM (active)
C[N+](C)(C)Cc1ccccc1	inactive	–
c1ccc2c(c1)Oc1ccccc1O2	inactive	–
O=[N+]([O-])c1cccc2ccccc12	inactive	–
NC(=O)CCl	–	39.6 µM (active)
O=S(=O)(C(Cl)(Cl)Cl)C(Cl)(Cl)Cl	–	5.21 µM (active)
CCOP(=S)(OCC)OP(=S)(OCC)OCC	inactive	–
Cc1c([N+](=O)[O-])c(C)c([N+](=O)[O-])c(C(C)(C)C)c1[N+](=O)[O-]	inactive	–
O=C=Nc1ccc(Cl)cc1	–	29.9 µM (active)
N#Cc1ccccc1Cl	inactive	–
O=c1oc2ccccc2c(O)c1C(CC(O)c1ccc(-c2ccc(Br)cc2)cc1)c1ccccc1 (stereo not given)	–	22.7 µM (active)
Brc1c(Br)c(Br)c(Oc2c(Br)c(Br)c(Br)c(Br)c2Br)c(Br)c1Br	inactive	–
N#Cc1ccc(Cl)cc1	–	50 µM (active)
COCC(=O)N(c1c(C)cccc1C)[C@H](C)C(=O)OC	–	50 µM (active)
c1ccc(-c2cccc(-c3ccccc3)c2)cc1	–	24.4 µM (active)
Cc1cccc(OP(=O)(Oc2cccc(C)c2)Oc2cccc(C)c2)c1	–	17.3 µM (active)
CCOP(=O)(OCC)OC(=CCl)c1ccc(Cl)cc1Cl	–	77.8 µM (active)
c1cc[c]([Sb]([c]2ccccc2)[c]2ccccc2)cc1	–	50 µM (active)
O=C(O)COc1cc(Cl)c(Cl)cc1Cl	inactive	–
Nc1nc(N)nc(Cl)n1	inactive	–
CCOC(=O)C(SP(=S)(OC)OC)c1ccccc1 (stereo not given)	inactive	–
CCOc1cc(C=O)ccc1O	inactive	–
CCCCOC(=O)COC(=O)c1ccccc1C(=O)OCCCC	inactive	–
ClCc1ccccc1CCl	–	29.6 µM (active)
CCCCC(CC)C(=O)Cl (stereo not given)	inactive	–
